# Source: the supplement of paper PMC11732987, “Enantioselective OTUD7B fragment discovery through chemoproteomics screening and high-throughput optimisation” (Communications Chemistry, 2025)
# Values without a mark were called inactive.
# Tests used:
# Assay in all cases: log2 ratio of Biotin-Ahx-Ub-VS probe labelling (fragment/DMSO); higher = less target engagement (more negative = stronger competition), active = hit call of the paper (q ≤ 0.05, log2 ratio ≤ -1)
# Details in all cases: compound concentration: 200 uM; treatment time: 3 h
# OTUD6B = biological target: T1, OTUD6B (UniProt Q8N6M0)
# T1 sequence (whole entry): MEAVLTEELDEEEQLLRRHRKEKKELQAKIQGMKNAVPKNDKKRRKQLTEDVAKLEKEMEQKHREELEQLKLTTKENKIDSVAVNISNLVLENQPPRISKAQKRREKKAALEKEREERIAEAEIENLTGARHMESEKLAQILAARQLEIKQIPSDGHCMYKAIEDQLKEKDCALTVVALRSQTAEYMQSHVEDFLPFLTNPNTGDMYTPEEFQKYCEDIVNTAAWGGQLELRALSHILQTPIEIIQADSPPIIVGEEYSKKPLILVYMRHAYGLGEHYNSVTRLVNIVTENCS
# Summary of the method: (§1)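 Labelled DUBs were enriched with NeutrAvidin, digested with LysC and trypsin, and run by diaPASEF LC-MS/MS. The labelling used Biotin-Ahx-Ub-VS at 0.5 µM final for 1 h on HEK293T lysate (495 µg per sample) previously treated in triplicate with fragment at 200 µM or vehicle for 3 h. Values are average log2 fragment/vehicle ratios by unpaired t-test on global-median-normalised Spectronaut quantities of proteins with ≥2 unique peptides.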
# OTUD7B = biological target: T2, OTUD7B (UniProt Q6GQQ9)
# T2 sequence (whole entry): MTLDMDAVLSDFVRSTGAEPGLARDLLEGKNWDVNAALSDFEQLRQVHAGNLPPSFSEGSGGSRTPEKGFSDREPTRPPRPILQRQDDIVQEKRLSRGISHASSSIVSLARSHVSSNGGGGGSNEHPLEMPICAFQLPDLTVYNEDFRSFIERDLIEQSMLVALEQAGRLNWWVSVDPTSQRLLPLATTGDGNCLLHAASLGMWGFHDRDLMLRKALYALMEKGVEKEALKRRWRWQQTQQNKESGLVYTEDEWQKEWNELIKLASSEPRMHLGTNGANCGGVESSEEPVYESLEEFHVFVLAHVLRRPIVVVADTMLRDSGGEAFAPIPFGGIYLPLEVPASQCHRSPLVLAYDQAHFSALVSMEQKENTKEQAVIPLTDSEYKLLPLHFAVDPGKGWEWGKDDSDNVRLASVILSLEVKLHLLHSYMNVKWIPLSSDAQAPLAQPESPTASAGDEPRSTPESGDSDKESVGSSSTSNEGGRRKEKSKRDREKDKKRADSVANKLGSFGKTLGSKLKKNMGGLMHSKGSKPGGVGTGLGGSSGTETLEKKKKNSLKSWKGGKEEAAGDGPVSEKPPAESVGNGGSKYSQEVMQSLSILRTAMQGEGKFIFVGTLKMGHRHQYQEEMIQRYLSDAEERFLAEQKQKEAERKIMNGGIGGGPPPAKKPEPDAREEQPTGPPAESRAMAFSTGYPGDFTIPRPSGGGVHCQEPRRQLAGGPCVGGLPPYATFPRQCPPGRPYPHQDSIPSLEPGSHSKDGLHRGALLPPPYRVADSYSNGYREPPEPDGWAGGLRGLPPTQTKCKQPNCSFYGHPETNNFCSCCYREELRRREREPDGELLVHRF
# Summary of the method: as §1
# PRPF8 = PRPF8 (UniProt Q6P2Q9)
# Summary of the method: as §1
# PSMD7 = biological target: T3, PSMD7 (UniProt P51665)
# T3 sequence (whole entry): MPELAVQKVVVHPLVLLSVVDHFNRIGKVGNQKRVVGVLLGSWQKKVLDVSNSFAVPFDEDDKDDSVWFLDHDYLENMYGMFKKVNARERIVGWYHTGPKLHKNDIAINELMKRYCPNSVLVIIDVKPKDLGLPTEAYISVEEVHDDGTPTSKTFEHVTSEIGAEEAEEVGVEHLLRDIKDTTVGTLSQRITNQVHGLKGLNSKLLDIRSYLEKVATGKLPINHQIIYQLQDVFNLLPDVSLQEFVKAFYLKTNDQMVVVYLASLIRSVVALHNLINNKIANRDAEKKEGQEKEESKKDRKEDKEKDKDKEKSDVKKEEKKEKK
# Summary of the method: as §1
# UCHL1 = UCHL1 (UniProt P09936)
# Chain of UCHL1 (P09936 whole entry, looked up): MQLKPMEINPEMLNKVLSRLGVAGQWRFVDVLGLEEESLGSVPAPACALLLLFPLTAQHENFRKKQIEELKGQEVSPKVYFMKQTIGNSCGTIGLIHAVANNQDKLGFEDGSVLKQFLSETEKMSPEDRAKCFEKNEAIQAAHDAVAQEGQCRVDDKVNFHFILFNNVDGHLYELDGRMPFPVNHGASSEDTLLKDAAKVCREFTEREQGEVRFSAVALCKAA
# Summary of the method: as §1
# UCHL3 = biological target: T4, UCHL3 (UniProt P15374)
# T4 sequence (whole entry): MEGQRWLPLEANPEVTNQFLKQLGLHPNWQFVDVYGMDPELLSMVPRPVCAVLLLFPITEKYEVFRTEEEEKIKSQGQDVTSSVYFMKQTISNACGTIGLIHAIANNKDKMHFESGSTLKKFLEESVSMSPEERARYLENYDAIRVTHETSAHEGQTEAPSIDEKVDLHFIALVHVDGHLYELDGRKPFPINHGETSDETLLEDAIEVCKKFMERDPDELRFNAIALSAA
# Summary of the method: as §1
# UCHL5 = biological target: T5, UCHL5 (UniProt Q9Y5K5)
# T5 sequence (whole entry): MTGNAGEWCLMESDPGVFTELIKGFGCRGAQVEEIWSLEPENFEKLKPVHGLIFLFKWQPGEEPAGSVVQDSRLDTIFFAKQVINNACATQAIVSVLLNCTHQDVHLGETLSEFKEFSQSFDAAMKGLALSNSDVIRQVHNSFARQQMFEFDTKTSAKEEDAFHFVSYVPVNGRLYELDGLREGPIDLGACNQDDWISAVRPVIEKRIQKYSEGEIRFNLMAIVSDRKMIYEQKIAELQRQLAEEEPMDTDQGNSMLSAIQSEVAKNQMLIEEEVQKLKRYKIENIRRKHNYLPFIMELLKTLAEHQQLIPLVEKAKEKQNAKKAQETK
# Summary of the method: as §1
# USP10 = USP10 (UniProt Q14694)
# Chain of USP10 (Q14694 whole entry): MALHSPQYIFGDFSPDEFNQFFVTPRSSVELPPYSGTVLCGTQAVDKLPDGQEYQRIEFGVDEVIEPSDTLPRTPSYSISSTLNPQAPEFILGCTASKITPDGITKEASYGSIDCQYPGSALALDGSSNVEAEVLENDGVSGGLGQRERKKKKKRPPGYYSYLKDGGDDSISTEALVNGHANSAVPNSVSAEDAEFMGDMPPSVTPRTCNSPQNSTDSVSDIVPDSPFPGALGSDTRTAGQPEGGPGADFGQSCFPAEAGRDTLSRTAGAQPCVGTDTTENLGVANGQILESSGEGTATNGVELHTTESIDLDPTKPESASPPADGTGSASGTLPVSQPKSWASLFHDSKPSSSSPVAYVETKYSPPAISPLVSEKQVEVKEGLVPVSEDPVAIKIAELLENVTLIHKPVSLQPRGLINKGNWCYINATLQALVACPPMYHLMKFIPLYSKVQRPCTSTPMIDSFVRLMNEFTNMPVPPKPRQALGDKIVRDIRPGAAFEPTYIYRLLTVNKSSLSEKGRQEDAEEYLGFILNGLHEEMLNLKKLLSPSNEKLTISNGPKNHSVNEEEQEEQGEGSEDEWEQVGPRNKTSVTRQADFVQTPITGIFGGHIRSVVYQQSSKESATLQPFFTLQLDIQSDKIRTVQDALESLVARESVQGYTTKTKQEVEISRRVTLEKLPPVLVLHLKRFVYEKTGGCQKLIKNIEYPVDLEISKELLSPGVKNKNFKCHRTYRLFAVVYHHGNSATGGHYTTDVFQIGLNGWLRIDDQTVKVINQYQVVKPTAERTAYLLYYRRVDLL
# Summary of the method: as §1
# USP15 = biological target: T6, USP15 (UniProt Q9Y4E8)
# T6 sequence (whole entry): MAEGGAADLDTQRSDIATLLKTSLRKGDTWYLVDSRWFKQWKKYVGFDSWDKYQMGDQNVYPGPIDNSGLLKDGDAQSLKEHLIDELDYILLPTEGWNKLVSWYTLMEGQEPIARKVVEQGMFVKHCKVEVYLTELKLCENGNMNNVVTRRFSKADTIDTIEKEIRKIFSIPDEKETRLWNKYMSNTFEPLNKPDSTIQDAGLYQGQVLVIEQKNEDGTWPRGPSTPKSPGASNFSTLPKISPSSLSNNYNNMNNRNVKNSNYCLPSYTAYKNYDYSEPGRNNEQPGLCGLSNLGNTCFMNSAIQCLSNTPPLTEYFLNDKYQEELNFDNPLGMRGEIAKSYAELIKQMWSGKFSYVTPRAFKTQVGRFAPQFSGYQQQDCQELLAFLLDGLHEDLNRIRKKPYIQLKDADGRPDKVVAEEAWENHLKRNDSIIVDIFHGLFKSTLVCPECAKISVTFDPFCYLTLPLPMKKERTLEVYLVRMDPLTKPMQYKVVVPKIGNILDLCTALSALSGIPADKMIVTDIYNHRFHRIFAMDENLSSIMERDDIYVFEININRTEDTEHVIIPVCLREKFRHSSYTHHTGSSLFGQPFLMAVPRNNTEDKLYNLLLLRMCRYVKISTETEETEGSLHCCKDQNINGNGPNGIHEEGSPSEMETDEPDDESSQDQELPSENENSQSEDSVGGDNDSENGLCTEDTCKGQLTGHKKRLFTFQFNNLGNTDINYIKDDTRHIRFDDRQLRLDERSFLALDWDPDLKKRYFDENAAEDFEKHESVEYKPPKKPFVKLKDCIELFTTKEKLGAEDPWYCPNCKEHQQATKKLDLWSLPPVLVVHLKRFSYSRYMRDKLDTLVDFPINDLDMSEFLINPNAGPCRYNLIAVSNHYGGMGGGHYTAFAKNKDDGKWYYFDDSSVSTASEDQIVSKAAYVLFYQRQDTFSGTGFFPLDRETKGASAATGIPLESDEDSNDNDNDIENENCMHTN
# Summary of the method: as §1
smiles,measurement,setting,value
O=C(CCl)N1CCN(C(=O)Nc2ccccc2)CC1,log2 ratio of Biotin-Ahx-Ub-VS probe labelling,OTUD6B,0.0713
same,log2 ratio of Biotin-Ahx-Ub-VS probe labelling,OTUD7B,-0.112
same,log2 ratio of Biotin-Ahx-Ub-VS probe labelling,PRPF8,-0.00577
same,log2 ratio of Biotin-Ahx-Ub-VS probe labelling,PSMD7,0.0846
same,log2 ratio of Biotin-Ahx-Ub-VS probe labelling,UCHL1,-1.33 (active)
same,log2 ratio of Biotin-Ahx-Ub-VS probe labelling,UCHL3,-0.441
same,log2 ratio of Biotin-Ahx-Ub-VS probe labelling,UCHL5,0.033
same,log2 ratio of Biotin-Ahx-Ub-VS probe labelling,USP10,-0.135
same,log2 ratio of Biotin-Ahx-Ub-VS probe labelling,USP15,-0.101
